High-throughput results deposited in PubChem by several laboratories.
HIF-2a block: HIF-2a reporter inhibitors, primary screen, luminescence, 786-0 RCC cells. inhibition, % at 18.8 µM. 786-0 RCC cells HIF-2a reporter, luciferase luminescence, overnight. hit rate 0.72% among 360,000;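 active = inhibition of the luminescence signal of 40% or more relative to plate controls, in a single-dose primary screen at 18.75 µM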
Peg3 prom inh: Peg3 promoter-driven luciferase inhibitors, primary screen, cell-based, HeLa, luciferase luminescence; hit rate 1.7% among 360,000; inhibition, % at 20 µM; HeLa PEG-Prom luciferase reporter, overnight;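 active = inhibition of at least 50% at 20 µM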
MITF TRPM1 inh: inhibitors of MITF-dependent TRPM1 promoter reporter, primary screen, cell-based, SK-MEL-5, single point, luciferase; SK-MEL-5 TRPM1 promoter luciferase, 24 h; inhibition, % at 12.5 µM; hit rate 0.83% among 330,000; AID 488899, 2010;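 active = mean inhibition across replicates of 60% or more, whatever share of single replicates reaches that level; inconclusive = some that reach 60%, reason not given; inactive = mean inhibition across replicates below 60%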
CF NFkB block: inhibitors of PAF-induced NF-kB signaling, primary screen, cell-based, GFP fluorescence, uHTS; KKLEB NF-kB-GFP reporter, GFP fluorescence overnight; inhibition, % at 5 µM; hit rate 0.86% among 360,000;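 active = at least 50% inhibition at 5 µM, scaled per plate between neutral and stimulator controls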;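 note: PAF is a Pseudomonas aeruginosa culture filtrate used as stimulus; plate controls were PAF-stimulated DMSO wells for no effect and unstimulated DMSO wells for full effect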
KKLEB cytotox: cytotoxicity in KKLEB CF airway cells, primary screen, cytotoxicity control for CF NF-kB inhibitor project, cell-based, uHTS, fluorescence assay plates; activity change (cytotoxicity), % at 5 µM; KKLEB CF airway cells viability, ATPlite luminescence, overnight; active compounds read low; cells stimulated with P. aeruginosa culture filtrate; hit rate 0.36% among 360,000;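 active = corrected activity change at or below -50% at 5 µM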
ABHD5-PLIN5 inh: ABHD5-PLIN5 interaction inhibitors, primary screen, cell lysate, split luciferase complementation, luminescence. Split G. princeps luciferase complementation, 4 h. inhibition, % at 4 µM. hit rate 0.78% among 360,000. AID 602281, 2012;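 active = inhibition above the mean inhibition across every tested compound plus 3 SD, cut at about 22% in these data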;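 note: 0% = DMSO only wells and the 100% control is not disclosed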
* marks the source's active call; other numbers are inactive results; ? = inconclusive; · = no result given. A selection: hits, their analogues and other compounds. The true share with any hit is near 3%.

SMILES	HIF-2a block	Peg3 prom inh	MITF TRPM1 inh	CF NFkB block	KKLEB cytotox	ABHD5-PLIN5 inh
COC(=O)[C@@H]1[C@@H](C#N)C2(c3ccccc3-c3ccccc32)N(c2ccc(Cl)cc2)N1C#N	63.6*	109.8*	37.8	10.2	-6.7	7.5
COc1cccc(COC(=O)C2CCN(S(=O)(=O)c3ccc(C)cc3)CC2)c1OC	18.7	20.2	-4.6	-1.9	-6.8	-7.6
O=C(CN1CCCN(S(=O)(=O)c2ccc(Br)s2)CC1)Nc1ccc(Cl)cc1	7.4	10.6	22.6	6.2	-9.2	50.1*
CCc1nnc(NC(=O)CSc2ccc(-c3nc4ccc(C)cc4[nH]3)cn2)s1	-153.2	-258.9	20.2	12.1	-42.0	0.9
COCCNc1nc(NCC2CCCCC2)c2sc(-c3ccccc3)cc2n1	5.0	47.3	·	28.5	-13.0	-1.9
O=C1NC(=S)S/C1=C\c1cc2ccccc2nc1N1CCCCC1	-52.6	38.3	12.0	54.9*	-37.6	1.0
Cc1ccc2c(c1)S/C(=C/c1ccc[n+](C)c1)N2CCO	16.1	4.5	0.6	-8.8	12.8	0.8
CCN1C(=O)CC(C(C)C)N(C2CCCC2)c2nc(Nc3ccc(C(=O)NC4CCN(C)CC4)cc3OC)ncc21 (stereo unspecified)	18.7	66.2*	83.8*	-68.8	-17.8	12.4
COc1ccc(C(=O)N2CCC2)cc1S(=O)(=O)NCc1ccc(Cl)cc1	11.4	-12.0	4.7	1.8	-13.7	4.3
Cc1sc(NC(=O)Cn2[nH]c(=O)c3ccccc3c2=O)nc1-c1ccccc1	-33.1	63.1*	12.0	15.7	-2.2	9.2
CC(C)n1cnc2c(Nc3ccc(F)c(Cl)c3)nc(NCCO)nc21	-42.6	-9.4	9.0	24.9	10.0	5.3
CCOc1ccc(S(=O)(=O)Nc2ccc(C(=O)N3CCCC3)cc2)cc1C(N)=O	5.7	-22.9	8.9	23.8	-0.8	10.1
O=C1OCC2=C1C(c1ccc(F)cc1)c1cc3c(cc1N2)OCCO3 (stereo unspecified)	32.0	-1.1	54.0	63.3*	-27.9	-0.6
COc1ccc(-c2cc(C(F)(F)F)n3ncc(C(=O)NCc4ccco4)c3n2)cc1	11.8	2.0	-1.1	-33.5	1.2	22.9*
C[C@]12c3[nH]c4ccc(Cl)cc4c3CCN1C(=O)[C@@H](CC(=O)NCc1cccc(C(F)(F)F)c1)C[C@@H]2C(=O)N1CCOCC1	-10.8	32.9	32.6	-5.7	1.3	7.2
COc1ccc(C=C(C(=O)c2ccccc2)c2ccccc2)cc1	-21.4	32.0	·	0.0	-17.0	-2.6
CSc1ccc(-c2nc(CSCC(=O)NCCCN3CCCC3=O)c(C)o2)cc1	1.0	-10.3	12.0	15.8	1.1	-11.3
CCN(CC(=O)Nc1ccc2c(c1)OCCO2)C(=O)c1cccc(OCC(C)C)c1	-39.4	-25.4	2.5	13.7	-11.0	0.1
c1ccc(CNc2nc(N3CCN(Cc4ccccc4)CC3)nc3ccccc23)cc1	12.5	64.7*	·	23.1	-24.6	15.9
O=C(NCCN1CCOCC1)c1cc(-c2ccc(Br)cc2)on1	-39.8	-9.6	-5.0	3.4	-9.5	-3.5
Cc1ccc(S(=O)(=O)NC(=NCc2ccccc2)c2ccc(F)cc2)cc1	25.7	51.0*	0.2	13.8	-8.5	7.3
Cc1cc(C)c(NC(=O)CN(C)CC(=O)Nc2cccc(S(=O)(=O)N(C)c3ccccc3)c2)c(C)c1	3.3	57.5*	10.6	11.3	-2.9	-1.6
COc1ccc(CCNC(=O)c2ccc3nc(-c4ccco4)c(-c4ccco4)nc3c2)cc1OC	20.3	27.4	20.3	15.6	-5.4	34.0*
CN1CCN(C(=O)C[C@@H]2C[C@H]3c4cc(NC(=O)c5cccnc5)ccc4O[C@H]3[C@H](CO)O2)CC1	10.3	-2.0	·	-1.9	0.3	-0.7
O=C1CC(c2ccc(O)cc2)Oc2cc(O)cc(O)c21 (stereo unspecified)	-20.1	-56.3	-33.0	35.5	-42.9	-6.3
SMILES	HIF-2a block	Peg3 prom inh	MITF TRPM1 inh	CF NFkB block	KKLEB cytotox	ABHD5-PLIN5 inh
N#Cc1ccccc1NC(=O)C1SC(=Nc2ccccc2)C(C(=O)Nc2ccc(Cl)cc2)=C1N (stereo unspecified)	-9.5	26.5	72.2*	8.6	-9.6	-11.3
COc1cc2nc(CN3CCN(S(=O)(=O)c4cc(C)ccc4C)CC3)[nH]c(=O)c2cc1OC	20.3	31.3	7.0	-2.4	-10.9	-5.5
O=C(/C=C/c1ccc([N+](=O)[O-])cc1)Nc1ncc([N+](=O)[O-])s1	-77.7	-28.8	42.0	38.0	-52.4*	2.2
N#Cc1ccc(-c2nc3c4ccccc4ccn3c2Cc2cccc(Cl)c2)cc1	-25.2	-13.8	·	-24.1	-9.3	0.4
CS(=O)(=O)c1ccc(C(=O)N2CCN(C(=O)c3ccco3)CC2)cc1	6.6	4.7	-2.2	10.8	2.6	1.6
CCc1nc2ccc(C(=O)Nc3cc(-c4ccccc4)ccc3OC)cn2c1N(CC)CCN(C)C	-24.5	84.5*	·	31.2	-12.5	1.5
CN(CC(=O)Nc1ccccc1C(F)(F)F)C(=O)C1CCN(S(=O)(=O)c2ccc3c(c2)OCCO3)CC1	4.2	10.1	6.7	-21.1	14.8	-10.9
CN[C@@H]1CC[C@H](c2ccc(Cl)c(Cl)c2)c2ccccc21	-8.1	91.2*	0.9	13.0	·	-1.9
CC(=O)c1ccc2noc(-c3cccc(C)c3)c2c1	-2.5	-26.4	5.7	19.7	-2.1	1.9
CC(Sc1n[nH]c(N)n1)C(=O)NC1CCCCC1C (stereo unspecified)	9.0	2.7	-16.6	-21.4	23.0	0.0
CC1CC(=O)c2c(cc3c(-c4c(O)cc(O)c5c(O)c6c(cc45)OC(C)CC6=O)c(O)cc(O)c3c2O)O1 (stereo unspecified)	91.0*	104.7*	78.8*	53.2*	-48.8	9.9
Nc1nc2c(ncn2[C@@H]2O[C@H](CNCc3ccc(Oc4cc(-n5cccn5)ncn4)cc3)[C@@H](O)[C@H]2O)c(=O)[nH]1	0.2	-4.8	·	8.6	-13.2	-1.0
CCCN(CCC)Cc1c(C(=O)N/N=C/C(C)=C\c2ccco2)nnn1-c1nonc1N	14.8	37.7	68.6*	34.0	-26.4	-8.1
COCC(C)NC(=O)CCS(=O)(=O)c1nc(-c2ccc(OC)cc2)cc(C(F)(F)F)n1 (stereo unspecified)	93.6*	109.9*	7.1	86.2*	-75.6*	13.5
CCCCNC(=S)N(C)/N=C/c1c(C)[nH]c2ccccc12	15.1	5.0	12.9	3.5	2.5	5.5
CCN(CC)CCNC(=O)c1ccc2c(c1NCCO)C(=O)c1ccccc1C2=O	61.6*	111.1*	·	76.7*	-51.7*	-4.5
O=C(NCCc1ccncc1)Nc1cccc(Cl)c1	12.3	16.7	-2.6	-2.1	1.6	5.0
